Among all 48,000 compounds or so, about 13,000 (27%) showed an effect of 50% or more. The list shows a part of the results.
test system: Wolbachia pipientis; assay: Anti-Wolbachia Cell-Based Screen; format: functional; design: scale not given: in the data most compounds retested in dose-response had high values; conditions: 5 µM

SMILES	Percent Effect [%]
c1csc(-c2nc(CN3CCn4c(nnc4C4CC4)C3)co2)c1	-3.067
OCC(O)CSCc1nnc(-c2cccc(F)c2)o1 (configuration not stated)	6.518
COCC(=O)N1CCC2(CC1)CNc1ccc(F)cc12.O=C(O)C(F)(F)F	7.249
CCOCCN1CCN(CCC(=O)N2CCCCC2)CC1C (configuration not stated)	-8.269
CC(C)c1ccc(CS(=O)(=O)CC(=O)NCc2ccccc2F)cc1	-59.22
CCC(=O)N1CCCC1c1nccnc1Nc1ncccn1 (configuration not stated)	-3.342
COC(=O)Cc1cccc(NC(=O)Cc2cc(C)[nH]n2)c1	1.53
Cc1ccc2c(c1)CCC21CCN(C(=O)CO)CC1	-11.41
N#Cc1ccccc1N1CC2(CCCCN2CC2CC2)CC1=O.O=C(O)C(F)(F)F (configuration not stated)	-5.23
CCCN1CCCn2nc(CNC(=O)CCc3scnc3C)cc2C1	1.883
Cc1cnn(CC2CCCCN2C(=O)c2ccc3c(c2)COC3)c1 (configuration not stated)	117.5
O=C(NC[C@H]1CCCO1)c1ccc(S(=O)(=O)N2C[C@@H]3C[C@H]2CN3)cc1	-5.829
CCN(C(=O)c1ccc2nnc(C3CCN(C)C3)n2c1)C(C)C.O=C(O)C(F)(F)F (configuration not stated)	-13.6
Cc1nnc([C@H]2C[C@@H]3CCN(C(=O)C4CCOCC4)C[C@H]3O2)[nH]1	-13.79
O=C(NCC1CCCCO1)c1cc(Cn2cnc3ccccc32)[nH]n1 (configuration not stated)	-5.339
O=C(c1ccn(-c2cccc(F)c2)n1)N1CCCC(n2cccn2)C1 (configuration not stated)	0.279
O=C(O)c1cc(-c2ccncc2)cc(S(=O)(=O)NCc2ccccn2)c1	-3.238
CC(=O)N1CCC2(C1)c1ccccc1S(=O)(=O)N2CCC(C)C (configuration not stated)	83.1
CCN1CC(C(=O)N(C)Cc2ccon2)CC1=O (configuration not stated)	8.13
O=C(Cc1ccc(CO)cc1)N1CCN(c2ccccc2Cl)C(=O)C1	-19.49
O=C(Nc1cccc(C(F)(F)F)c1)N1CCN(CCn2ccnc2)CC1	2.864
CCn1cnnc1CNC(=O)NC(c1ccccc1)C1CCCC1 (configuration not stated)	9.923
O=C1CCC2(CCNCC2)CN1CCCOc1cccnc1	-10.24

SMILES	Percent Effect [%]
CCNS(=O)(=O)C1CCN(C(=O)c2c(F)cc(F)cc2F)C1 (configuration not stated)	-5.983
Cc1ccsc1CN1CC2(CCN(C(=O)C3CC3)CC2)CC1C(=O)O (configuration not stated)	-16.18
O=C(O)c1ccc(S(=O)(=O)Nc2ccc(Cl)c(F)c2)c(F)c1	4.995
O=C(O)C(F)(F)F.O=C(c1cnccn1)N1CC[C@@H]2CO[C@@H](CN3CCCC3)[C@@H]2C1	-10.73
CNC(=O)[C@@H](c1ccccc1OC)N1CCC[C@H]1C(=O)N1CCC1.Cl	-2.79
CC(=O)NCCCOc1c(C)cccc1Cl	-7.084
Cc1cccc(CN2CCc3ncnc(C)c3CC2)n1.O=C(O)C(F)(F)F	-2.689
CCC1COCCN1C(=O)CNC(=O)c1ccc2c(c1)CCC2 (configuration not stated)	-1.675
CCC(C)N(Cc1sccc1C)C(=O)c1ccc(S(C)(=O)=O)cc1 (configuration not stated)	114.6
CC(=O)N1CCc2[nH]cnc2C12CCN(CC1CCOC1)CC2 (configuration not stated)	-0.2967
CC1CN(C)c2ccccc2CN1C(=O)CSc1ccncc1 (configuration not stated)	-15.08
CC1CCc2nc(O)c(C(=O)NCc3ccccn3)cc2C1 (configuration not stated)	0.7211
O=C(NCc1ccco1)[C@@]12CCO[C@@H]1CCN(C1CCC1)C2.O=C(O)C(F)(F)F	-7.517
Cc1nc(CN2CCCC(NCc3ccc4c(c3)CCO4)C2)no1 (configuration not stated)	109.8
CCCNC(=O)[C@@H]1CCCN1[C@@H](C(=O)NC)C1CC1.Cl	-3.59
CN1CCN(Cc2cn3c(n2)CN(Cc2cccc(F)c2)CC3)CC1.O=C(O)C(F)(F)F.O=C(O)C(F)(F)F.O=C(O)C(F)(F)F	118.6
OC(c1cccs1)C1CCN(c2ncccn2)CC1 (configuration not stated)	0.2293
COc1ccc2nnc(CCC(=O)Nc3nc4c(s3)CCCC4)n2n1	139.1
CCOC1CCCN(C(=O)c2[nH]nc(C(C)C)c2Br)C1 (configuration not stated)	-3.012
CCNC(c1cccnc1)c1cc(C)cc(C)c1 (configuration not stated)	1.12
COCc1ccccc1CNCc1c(C)nn(C)c1N(C)C	5.243
C=Cn1ncc(CN2CCc3nc(-c4ccncc4)nc(O)c3C2)c1C	95.82
O=C(NCc1ccccc1F)NCC(O)c1cccc(F)c1 (configuration not stated)	109.5

SMILES	Percent Effect [%]
Cc1cc(C2CCC2)nc(N(C)Cc2ncccc2C)n1	22.22
CS(=O)(=O)c1cccc(C(=O)NCc2nc3cc(F)ccc3[nH]2)c1	93.8
Cc1ccsc1CN1CCCC(CNC(=O)c2ccc(N)nc2)C1 (configuration not stated)	1.774
CC(=O)N1CCN(C(=O)CCc2cc(Br)cs2)CC1	-5.733
CN(Cc1ccc(Cl)s1)C(=O)Cn1nc(-c2ccc(F)cc2)oc1=O	-64
CO[C@@H]1CCN(Cc2cccs2)[C@H]1Cc1ccncc1	4.278
COC(=O)c1ccc(N2CCN(C(=O)C3CC3)C(C)C2)cc1 (configuration not stated)	-9.327
COCCNC(=O)c1ccc(NCc2c(C)noc2C)cc1Cl	99.6
CN(C)S(=O)(=O)c1ccc(CSCC(=O)NC(C)(C)C)o1	-7.197
COc1cc2ncn(CC(=O)NCCCN(C)C)c(=O)c2cc1OC	7.86
CC(C)n1ccnc1C1CCCN(c2ccncc2F)C1 (configuration not stated)	20.23
Cc1ccccc1C(=O)NCc1ccc(N2CCNC(=O)C2)c(F)c1	-11.32
CC(C)S(=O)(=O)N1CCCC(c2cccc(C(=O)O)c2)C1 (configuration not stated)	13.9
Cn1cnc2c(N3CCCC3)nc(C3CCN(CC4CC4)CC3)cc21.O=C(O)C(F)(F)F.O=C(O)C(F)(F)F	-3.967
CC(=O)N1CC(=O)N(c2cnn(C)c2)CC12CCN(Cc1ccco1)C2 (configuration not stated)	98.22
CSC(C)CC(=O)N1CCC(n2ccnn2)CC1 (configuration not stated)	6.562
CC(C)NCc1cc2n(n1)CCN(C1CCCCC1)C2	-9.171
Cc1cc(C)nc(C2CCCN2C(=O)c2coc(C)n2)n1 (configuration not stated)	95.19
Cc1cc(-c2c[nH]nc2C2CCCCN2C(=O)c2ccccc2)on1 (configuration not stated)	116.8
CC1CCN(S(=O)(=O)N2Cc3ccccc3C[C@H]2C(N)=O)CC1	91.1
CCc1cnc(N2CC[C@@H]3CN(CCC(C)C)S(=O)(=O)[C@@H]3CC2)nc1.O=C(O)C(F)(F)F	-2.106

Reference: ChEMBL document CHEMBL3988442, “University of Dundee, Small-Polar-MMV Screening Library” (2021)
